Compound activity as filed in PubChem.
NPR1 antag: antagonists of human natriuretic peptide receptor Npr1. P16066. HEK293 hNpr1 GloSensor cGMP, ANP-stimulated luminescence. Potency, µM (series often up to 46.3 µM), without a hit: top-dose activity change, negative = inhibition, actives largely listed as inhibitors. hit rate 1.6% among 76,000; calls by dose curve; note: % is set by controls: 0 for no effect and ±100 for the full control effect; nearly all actives have a fitted effect of over 60% in size
Target sequence (P16066 whole entry, looked up): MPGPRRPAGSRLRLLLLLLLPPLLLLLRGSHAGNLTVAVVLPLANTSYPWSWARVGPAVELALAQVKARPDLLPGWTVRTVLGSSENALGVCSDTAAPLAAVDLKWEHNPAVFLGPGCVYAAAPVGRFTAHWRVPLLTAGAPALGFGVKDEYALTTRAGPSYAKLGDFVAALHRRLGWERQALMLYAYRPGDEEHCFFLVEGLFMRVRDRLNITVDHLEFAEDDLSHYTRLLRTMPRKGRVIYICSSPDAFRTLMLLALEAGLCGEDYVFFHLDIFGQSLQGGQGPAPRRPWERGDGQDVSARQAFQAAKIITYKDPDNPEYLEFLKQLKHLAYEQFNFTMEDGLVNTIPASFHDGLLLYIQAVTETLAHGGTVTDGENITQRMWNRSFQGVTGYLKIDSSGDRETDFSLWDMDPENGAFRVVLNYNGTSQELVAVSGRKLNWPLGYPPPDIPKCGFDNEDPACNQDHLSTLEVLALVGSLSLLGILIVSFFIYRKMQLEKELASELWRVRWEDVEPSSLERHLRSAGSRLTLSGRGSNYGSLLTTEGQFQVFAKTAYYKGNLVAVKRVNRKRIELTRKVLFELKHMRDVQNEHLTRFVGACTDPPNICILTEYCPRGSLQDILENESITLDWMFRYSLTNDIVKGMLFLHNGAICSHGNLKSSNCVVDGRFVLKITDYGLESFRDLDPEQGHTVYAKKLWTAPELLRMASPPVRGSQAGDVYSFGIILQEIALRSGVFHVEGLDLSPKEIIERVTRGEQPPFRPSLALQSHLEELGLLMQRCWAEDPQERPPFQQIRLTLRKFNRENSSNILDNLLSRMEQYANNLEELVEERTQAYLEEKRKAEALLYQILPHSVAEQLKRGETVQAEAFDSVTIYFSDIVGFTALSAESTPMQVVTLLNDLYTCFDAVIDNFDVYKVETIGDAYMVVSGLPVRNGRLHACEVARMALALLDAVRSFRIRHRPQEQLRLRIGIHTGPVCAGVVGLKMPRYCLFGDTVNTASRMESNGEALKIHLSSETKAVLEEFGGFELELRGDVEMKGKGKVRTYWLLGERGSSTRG
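HEK293 cells stably expressing human Npr1 and cGMP GloSensor pGS-40F, loaded 2 h with 2% GloSensor reagent, given compound 30 min at room temperature. Luminescence read before and 20 min after 0.1 nM hNppA.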
HEK293 tox: cytotoxic compounds in HEK 293 cells. HEK 293 viability, ATP luminescence (CellTiter-Glo), 48-72 h. Potency, µM (highest dose often 115 µM), for the others: top-dose activity change, negative = cytotoxicity, hits mostly inhibitors. hit rate 6.6% among 94,000; note: % is set by controls: 0 for no effect and ±100 for the full control effect; nearly all actives have a fitted effect of over 60% in size
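Viability of HEK 293 cells, plated at 250 cells/well, was judged by cellular ATP after compound treatment for 48 or 72 hr. Luminescence was imaged 10 min after CellTiter-Glo addition at room temperature.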
FLuc inh-1: inhibitors of firefly (Photinus pyralis) luciferase; P08659; purified P. pyralis luciferase, luminescence, biochemical; Potency, µM (doses to about 115 µM), hits mostly inhibitors; hit rate 2.5% among 76,000; AID 1347043; note: % is set by controls: 0 for no effect and ±100 for the full control effect; nearly all actives have a fitted effect of over 65% in size
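Luminescence read by CCD imager after adding enzyme (10nM final) to wells holding compound, titrated in qHTS. Substrates 10uM each D-luciferin and ATP; buffer 50mM Tris acetate pH 7.5, 10mM Mg acetate, Tween-20, BSA.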
3T3 cytotox: kills NIH 3T3 cells; NIH 3T3 viability, CellTiter-Glo ATP luminescence, 48-72 h; AID 1345082; hit rate 4.3% among 94,000; Potency, µM (highest dose often 96.7 µM), without a hit: top-dose activity change, negative = cytotoxicity, hits mostly inhibitors; note: % is set by controls: 0 for no effect and ±100 for the full control effect; nearly all actives have a fitted effect of over 55% in size
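NIH 3T3 cells at 400 cells/well received 23 nL of compound by pintool and were incubated 48 or 72 h at 37 °C. Viability was read as ATP-coupled CellTiter-Glo luminescence.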
FLuc SDR no ATP: binders stabilizing firefly luciferase, without ATP; Potency, µM (top dose mostly 32.7 µM), without a hit: top-dose activation (signal gain), actives largely listed as activators; AID 1963318; Purified FLuc-C-HiBiT, Nano-Glo HiBiT luminescence, no ATP; shares compounds with FLuc inh-1; hit rate 7.8% among 1,300; note: nearly all actives have a fitted effect of over 55% in size
FLuc SDR ATP: stabilizes firefly luciferase with ATP present; shares compounds with FLuc inh-1; purified FLuc-C-HiBiT + ATP, HiBiT complementation luminescence; Potency, µM (top dose mostly 32.7 µM), for inactives: at the highest dose activation (gain of signal), usual class: activators; hit rate 8.7% among 1,300;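 note: signal reports ligand binding via conformational change of the enzyme rather than luciferase catalysis; % of control where 0% means no effect; nearly all actives have a fitted effect of over 55% in size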
FLuc inh-2: firefly luciferase enzyme inhibition; Potency, µM (series often up to 32.7 µM), for the others: at the highest dose activity change, negative = inhibition, hits mostly inhibitors; shares compounds with FLuc inh-1; hit rate 42% among 1,300; purified FLuc-C-HiBiT enzyme, luciferin luminescence; AID 1963320; note: % is set by controls: 0 for no effect and ±100 for the full control effect; nearly all actives have a fitted effect of over 70% in size
Starred values were filed as active, the others as inactive; i = inactive; ? = inconclusive; nt = no result shown; [ ] = another dose, or the depositor's remark. An excerpt weighted towards active compounds, which were near 11% of everything screened. Unless noted, calls come from the whole dose curve; as a rule, active = well fitted curve in the direction sought with a large enough effect; inconclusive = small, poorly fitted or top-dose-only effect, or another doubt; inactive = no such curve, though single readings can be large; an effect the other way counts as inactive or inconclusive. Potency is the fitted concentration of half-maximal effect.

SMILES	NPR1 antag	HEK293 tox	FLuc inh-1	3T3 cytotox	FLuc SDR no ATP	FLuc SDR ATP	FLuc inh-2
Cc1oc2c(c1C(=O)N(C)C)CN(S(=O)(=O)c1ccccc1)CC2	0%	-18%	i	-12%	nt	nt	nt
COc1ccc(NC(=O)N2CCOC(c3ccc(Cl)cc3)C2)c(C)c1 (stereo not drawn)	-16%	?	i	-28%	nt	nt	nt
Cc1ccccc1CC(=O)N1CCCN(c2cc(-c3ccc(Cl)cc3)[nH]n2)CC1	0%	?	i	?	nt	nt	nt
O=C(c1ccccc1)N1CCN(C(=O)c2cccc(-c3ccccn3)c2)CC1	nt	-11%	nt	-12%	nt	nt	nt
COc1cc(CNC(=O)c2cc(-c3ccc(F)cc3)cc3ncn(C)c23)ccn1	-11%[70.6 µM]	?	?	?	nt	nt	nt
CCCCC(=O)Nc1cc(-c2nc3ccccc3s2)ccc1C	nt	nt	nt	nt	18%	10%	-6%
COc1ccc(-c2cc3c(cn2)CN(Cc2cccnc2)CCN3)cc1F	?	?	5µM*	-14%[138 µM]	?	18%[49.3 µM]	14µM*
O=C(CSc1nnc2ccccn12)Nc1cccc(-c2nc3ccccc3s2)c1	nt	nt	nt	nt	13%	9%	-7%
O=C1[C@H]2CN(Cc3cc(Cl)ccc3F)C[C@H]2C(=O)N1CCc1ccccc1	-2%	?	i	-22%	nt	nt	nt
COc1ccc(-c2cn3cc(C(=O)NCCN4CCOCC4)nc3s2)cc1	nt	-18%	nt	-26%	nt	nt	nt
Cc1cc(C(F)(F)F)nn1CC(=O)NCCc1ncc(C)n1C(C)C	nt	i	nt	0%	nt	nt	nt
Cc1cnc(NC(=O)c2ccc3c(c2)OCC(=O)N(C)C3)s1	nt	nt	nt	nt	?	?	14µM*
COc1cccc(-c2csc(CN3CCCC(C)(NC(C)=O)C3)c2)c1 (stereo not drawn)	-6%[70.6 µM]	?	5µM*	?	17%[49.3 µM]	16%[49.3 µM]	?
C[S+](=O)([O-])CCn1ncc2cc(OCc3cccc(-c4cccc(O)c4)c3)ccc21	?	71µM*	4µM*	?	25%[49.3 µM]	15%[49.3 µM]	?
COc1ccc(NC(=O)N2CCc3c(C(=O)N(C)C)cccc32)cc1	4µM*	?	0.25µM*	?	?	0.16µM*	0.11µM*
CCn1ncc(NC(=O)Cn2ncc3cc(-c4ccc(C)cc4F)ccc32)n1	?	-54%	14µM*	-65%	20%	13%	?
Cc1ccc(NC(=O)Nc2ccc(C)n(CC(=O)NCCC(C)C)c2=O)cc1	?	28µM*	0.56µM*	35µM*	?	?	1.1µM*
OC1CC(c2cc(N3CCc4c(Cl)cccc4C3)ncn2)C1 (stereo not drawn)	2.5µM*	?	1.3µM*	?	18%	?	?
O=C(C1CC1)N1CCC(Cc2nc(C3CCOCC3)no2)CC1	6%	8%	i	-7%	nt	nt	nt
CC(=O)NC1(C)CCCN(Cc2cccc(-c3cccc(F)c3)c2)C1 (stereo not drawn)	-1%[70.6 µM]	?	i	?	nt	nt	nt
O=C(NCC1CC1)[C@@H]1OCCN(C2CC2)[C@H]1c1ccccc1	nt	-17%	nt	-17%	nt	nt	nt
O=C(c1ccsc1)N1CCCC2(C1)Nc1cccnc1NC2=NC1CCCC1 (stereo not drawn)	1%	-6%	i	2%	nt	nt	nt
CCC(C)(C)NC(=O)c1cccc2c1CCN2C(=O)Nc1cccc(C)c1	-22%	?	7.9µM*	-27%	?	11µM*	7.9µM*
Cc1ccc(NC(=O)CCc2c(C)nc3cc(-c4ccccc4)nn3c2C)cc1F	nt	nt	nt	nt	13%	?	?
O=c1c2nc(OCc3ccc(F)cc3)ccc2ncn1C1CC1	-4%[70.6 µM]	?	i	?	nt	nt	nt
SMILES	NPR1 antag	HEK293 tox	FLuc inh-1	3T3 cytotox	FLuc SDR no ATP	FLuc SDR ATP	FLuc inh-2
C[C@@H]1CN(c2cnc3ccccc3n2)CC[C@@]1(O)C1CCC1	?	?	4µM*	?	22%	17%	?
CC(C)(C)C1CCc2nc(NC(=O)c3cccc(Cl)c3)sc2C1 (stereo not drawn)	nt	nt	nt	nt	17%	16%	2.5µM*
Cc1ccc(-c2nnc(SCc3ccccc3C#N)o2)cc1	nt	nt	nt	nt	17%	?	2.2µM*
C[C@H](C(=O)N(C)CCC#N)C1CC[C@@]2(C)Cc3sc(NC(=O)c4cccn4C)nc3[C@@H](C)[C@@H]2[C@H]1O (stereo partly drawn)	?	?	5µM*	?	30%	?	7µM*
Cc1cccc2nc(C(=O)N3CCC4(CC3)CC(c3ccccc3)CN(C)C4)cn12 (stereo not drawn)	3%	?	i	-2%	nt	nt	nt
CSc1ccc(-c2cccc(CN3CCC(NC(=O)c4c(C)noc4C)CC3)c2)cc1	nt	?	nt	-23%	nt	nt	nt
CCNC(=O)NC1=N[C@@]23CO[C@H](c4ccccc4)C[C@@H]2CC(=O)[C@H]3S1	nt	?	nt	-42%	nt	nt	nt
Cc1cc2cc(-c3c(C)noc3C)nc(-c3ccsc3)c2o1	12%[70.6 µM]	?	i	?	nt	nt	nt
COc1ccc(-c2nc(C)c(CCNC(=O)c3cccs3)s2)cc1	nt	nt	nt	nt	24%	17%	?
COc1ccc(Cl)cc1NC(=O)Cn1cccc1-c1nc(-c2ccccc2)no1	1%	?	i	-18%	nt	nt	nt
CCn1ncc(NC(=O)Cn2ncc3cc(-c4ccc(N(C)C)cc4)ccc32)n1	?	?	0.25µM*	?	?	?	0.79µM*
COc1ccc(NC(=O)Nc2cccc(-c3ccc(N4CCCCC4)nn3)c2)c(OC)c1	7.9µM*	?	0.32µM*	-18%	?	?	0.99µM*
O=C(Nc1ccc(Cl)cc1)C1CCN(C(=O)c2ncn3c2COC(c2ccccc2)C3)CC1 (stereo not drawn)	?	6%	1.8µM*	i	14%	1.1µM*	1.8µM*
Cc1c(-c2ccc(F)cc2)[nH]c2ccc(CNC(=O)CN3CCOC3=O)cc12	-22%	?	13µM*	?	14%	10%	?
CCOC(=O)C1c2c(OC)ccc3c2C(=CC(C)(C)CO3)CN1C(C)=O (stereo not drawn)	nt	?	nt	-32%	nt	nt	nt
CCOc1ccc(C(=O)Nc2ccc(-c3nc4ccccc4s3)c(C)c2)cc1OCC	nt	nt	nt	nt	18%	11%	-10%
